From PubChem BioAssay
The source made the active and inactive calls.

Columns and labels:
[1] = optical density shifts of acrAB sulA E. coli – strain DRC41, OD650, 48 h, E. coli filamentation inducer project, primary screen (AID 1152); conditions: higher = more signal, called active from +8 up or from −8 down;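 note: E. coli MC1000 strain DRC41 lacking acrAB efflux pump and sulA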
[2] = probe aLefty1 binding on compound microarray – biochemical, small-molecule microarray, 635/667 nm fluorescence, primary screen (AID 1153); conditions: higher = more signal;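 note: score merges spot fluorescence with signal-to-noise ratio from the scanned slide images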
[3] = plasmodial surface anion channel blockers, osmotic lysis – cell-based, P. falciparum Indochina, OD700, 1 h, primary screen (AID 1154); conditions: P. falciparum Indochina infected RBC osmotic lysis, higher = more signal, called active from +8 up or from −8 down
[4] = plasmodial surface anion channel blockers, osmotic lysis – cell-based, P. falciparum Indochina, OD700, 2 h, primary screen (AID 1155);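 note: lysis reports solute entry through the parasite surface anion channel PSAC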; conditions: P. falciparum Indochina infected erythrocytes, higher = more signal, called active from +8 up or from −8 down
[5] = changes in parasitized red cell lysis, either direction – P. falciparum Indochina, OD700, 3 h, PSAC antagonist project, primary screen (AID 1156); conditions: P. falciparum-infected erythrocytes, osmotic lysis, higher = more signal, called active from +8 up or from −8 down
[6] = plasmodial surface anion channel blockers, osmotic lysis – cell-based, P. falciparum Indochina, OD700, 18 h, primary screen (AID 1157); conditions: P. falciparum Indochina infected erythrocytes, osmotic lysis OD700, 18 h; higher = more signal, called active from +8 up or from −8 down
[7] = S6 kinase pathway phospho-S6 level changes – cell-based, A549, cytoblot, luminescence, serum-stimulated, primary screen (AID 1158); conditions: 5 h, higher = more signal;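 note: serum-stimulated A549 lung adenocarcinoma cells; signal is phosphorylated S6 detected by cytoblot immunostaining with HRP secondary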
[8] = molecular target: NADPH oxidase 2 (Homo sapiens) (UniProt P04839); test: compounds shifting NOX2 Amplex Red fluorescence – cell-based, HEK293-NOX2, PMA-stimulated, NOX inhibitor project, primary screen (AID 1159); conditions: 45 min, higher = more signal, called active from +8 up or from −8 down; note: test concentration not given here
NADPH oxidase 2 (Homo sapiens), sequence (P04839 whole entry, looked up): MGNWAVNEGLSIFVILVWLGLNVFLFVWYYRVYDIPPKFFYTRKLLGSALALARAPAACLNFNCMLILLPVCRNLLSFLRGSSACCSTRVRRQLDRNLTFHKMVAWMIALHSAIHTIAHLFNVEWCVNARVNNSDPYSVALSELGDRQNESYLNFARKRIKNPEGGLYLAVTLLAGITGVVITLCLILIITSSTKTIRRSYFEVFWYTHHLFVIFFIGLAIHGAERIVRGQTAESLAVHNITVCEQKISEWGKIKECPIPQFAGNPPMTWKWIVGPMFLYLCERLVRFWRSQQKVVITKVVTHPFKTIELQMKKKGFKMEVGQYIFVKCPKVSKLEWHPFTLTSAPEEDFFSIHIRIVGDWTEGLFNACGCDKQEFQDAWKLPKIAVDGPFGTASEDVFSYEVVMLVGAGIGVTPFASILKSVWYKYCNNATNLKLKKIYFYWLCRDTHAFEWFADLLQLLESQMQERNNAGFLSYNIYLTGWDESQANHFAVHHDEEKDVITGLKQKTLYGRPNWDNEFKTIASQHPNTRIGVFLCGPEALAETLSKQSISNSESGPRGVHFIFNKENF

[9] = molecular target: NADPH oxidase 4 (Homo sapiens) (UniProt Q9NPH5); test: compounds shifting NOX4 Amplex Red fluorescence – cell-based, HEK293-NOX4, tetracycline-induced, NOX inhibitor project, primary screen (AID 1160); conditions: HEK293-NOX4, Amplex Red H2O2 fluorescence, 45 min; higher = more signal, called active from +8 up or from −8 down
NADPH oxidase 4 (Homo sapiens), sequence (Q9NPH5 whole entry, looked up): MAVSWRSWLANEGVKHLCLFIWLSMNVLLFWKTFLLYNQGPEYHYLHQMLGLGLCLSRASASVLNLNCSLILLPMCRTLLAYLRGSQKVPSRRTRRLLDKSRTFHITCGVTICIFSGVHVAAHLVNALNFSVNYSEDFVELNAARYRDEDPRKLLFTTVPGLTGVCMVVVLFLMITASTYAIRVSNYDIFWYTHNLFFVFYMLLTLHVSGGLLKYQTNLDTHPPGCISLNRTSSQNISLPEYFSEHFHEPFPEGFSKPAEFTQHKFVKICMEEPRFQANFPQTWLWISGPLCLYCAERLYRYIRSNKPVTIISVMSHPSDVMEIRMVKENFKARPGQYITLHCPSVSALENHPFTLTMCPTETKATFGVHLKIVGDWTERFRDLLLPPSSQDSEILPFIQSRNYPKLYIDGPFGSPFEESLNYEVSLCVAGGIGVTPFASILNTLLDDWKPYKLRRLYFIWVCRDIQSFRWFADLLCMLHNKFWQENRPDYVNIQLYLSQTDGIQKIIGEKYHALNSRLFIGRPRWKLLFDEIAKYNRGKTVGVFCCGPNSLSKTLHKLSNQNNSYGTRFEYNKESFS

[10] = molecular target: NADPH oxidase 5 (Homo sapiens) (UniProt Q96PH1); test: compounds shifting NOX5 Amplex Red fluorescence – cell-based, HEK293-NOX5, NOX inhibitor project, primary screen (AID 1161); conditions: HEK293-NOX5, ionomycin, 45 min, higher = more signal
NADPH oxidase 5 (Homo sapiens), sequence (Q96PH1 whole entry, looked up): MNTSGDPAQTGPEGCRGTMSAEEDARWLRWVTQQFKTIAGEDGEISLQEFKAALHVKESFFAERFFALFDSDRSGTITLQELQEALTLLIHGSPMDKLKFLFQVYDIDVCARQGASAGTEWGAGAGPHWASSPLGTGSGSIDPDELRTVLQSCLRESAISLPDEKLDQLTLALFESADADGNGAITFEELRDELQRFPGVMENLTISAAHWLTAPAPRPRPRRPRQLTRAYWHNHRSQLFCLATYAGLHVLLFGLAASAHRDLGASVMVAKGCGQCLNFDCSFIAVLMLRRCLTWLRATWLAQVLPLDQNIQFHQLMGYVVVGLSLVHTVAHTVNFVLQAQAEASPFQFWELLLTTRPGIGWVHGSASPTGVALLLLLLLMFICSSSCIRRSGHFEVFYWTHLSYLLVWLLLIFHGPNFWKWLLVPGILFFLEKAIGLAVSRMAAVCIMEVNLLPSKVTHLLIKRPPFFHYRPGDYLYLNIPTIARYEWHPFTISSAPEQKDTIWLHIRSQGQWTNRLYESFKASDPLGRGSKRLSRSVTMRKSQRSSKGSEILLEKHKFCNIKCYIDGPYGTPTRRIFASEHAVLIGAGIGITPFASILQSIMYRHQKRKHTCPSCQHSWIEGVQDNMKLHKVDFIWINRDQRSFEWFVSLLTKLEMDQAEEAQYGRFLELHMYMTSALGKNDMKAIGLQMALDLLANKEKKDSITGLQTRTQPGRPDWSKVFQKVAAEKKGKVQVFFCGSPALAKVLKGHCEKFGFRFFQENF

Row | SMILES | z-score [1] | composite z-score [2] | z-score [3] | z-score [4] | z-score [5] | z-score [6] | z-score [7] | z-score [8] | z-score [9] | z-score [10]
1 | C[N+](C)(C)CCCCNC(=O)[C@H]1C[C@H]2C(=O)N[C@@H](Cc3ccccc3)C(=O)N2[C@H]1c1ccc(O)cc1 | 0.274 (inactive) | -0.142 | 0.891 (inactive) | 0.0222 (inactive) | -0.271 (inactive) | 0.228 (inactive) | 0.149 | -2.12 (inactive) | -1.27 (inactive) | -2.42
2 | NCCCCCNC(=O)[C@@H]1C[C@@H]2C(=O)NCC(=O)N2[C@@H]1c1ccc(O)cc1 | -0.142 (inactive) | -0.0984 | 0.539 (inactive) | 0.115 (inactive) | -0.563 (inactive) | -0.0673 (inactive) | -0.47 | -0.354 (inactive) | -0.0757 (inactive) | 0.564
3 | COC(=O)[C@@]1(Cc2ccccc2)[C@H]2c3cc(C(=O)N(C)C)n(CCSCCO)c3C[C@H]2CN1C(=O)c1ccccc1 | -1.8 (inactive) | 0.138 | 1.02 (inactive) | 0.187 (inactive) | 0.189 (inactive) | 0.496 (inactive) | -0.199 | 0.594 (inactive) | 0.597 (inactive) | -0.72
4 | CC(C)c1ccc(NN2C(C(O)c3cc(C(F)(F)F)cc(C(F)(F)F)c3)C=CC3C(=O)N(c4ccccc4)C(=O)C32)cc1 (stereo not given) | -2.06 (inactive) | -0.101 | 3.24 (inactive) | 1.88 (inactive) | -1.37 (inactive) | 2.32 (inactive) | 0.122 | -1.3 (inactive) | -5.07 (inactive) | -4.2
5 | CC(C)C[C@@H]1NC(=O)[C@H]2C[C@@H](C(=O)NCCCCCCN(C)C)[C@@H](c3ccc(O)cc3)N2C1=O | -0.655 (inactive) | -0.0573 | 0.977 (inactive) | -0.116 (inactive) | -0.0599 (inactive) | -0.288 (inactive) | -0.384 | 0.193 (inactive) | 0.268 (inactive) | 0.0226
6 | O=C(c1ccccc1)N1Cc2ccccc2[C@@H]2OC(c3ccc(OCCCO)cc3)=N[C@]2(Cc2ccccc2)C1=O | -0.672 (inactive) | 0.343 | 10.8 (active) | 1.35 (inactive) | 1.25 (inactive) | 1.23 (inactive) | -0.118 | -0.893 (inactive) | 0.418 (inactive) | -0.781
7 | C#CCN(CC=C(C)C)[C@H](CO)c1ccccc1 | 0.0373 (inactive) | 0.213 | -0.214 (inactive) | -1.3 (inactive) | -0.717 (inactive) | -2.12 (inactive) | 1.22 | -0.0535 (inactive) | -0.102 (inactive) | -1.84
8 | COC(=O)[C@@]1(Cc2ccc(OC)cc2)[C@H]2c3cc(C(=O)N(C)C)n(CCN4CNCC4=O)c3C[C@H]2CN1C(=O)c1ccccc1 | -1.1 (inactive) | 0.249 | 0.143 (inactive) | -0.954 (inactive) | -0.163 (inactive) | -2.05 (inactive) | 0.963 | 0.821 (inactive) | 2.29 (inactive) | 0.453
9 | C=CCNC(=O)[C@H]1[C@@H]2C(=O)O[C@@H](c3ccccc3)[C@@H](c3ccccc3)N2[C@@H](c2ccccc2OCCO)[C@]12C(=O)Nc1ccc(C#CC3=CCCCC3)cc12 | 0.748 (inactive) | 0.0919 | 3.01 (inactive) | 2.25 (inactive) | 0.407 (inactive) | 1.71 (inactive) | 0.142 | 1.38 (inactive) | 0.676 (inactive) | 1.75
10 | [N-]=[N+]=Nc1ccccc1C[C@]1(C(=O)NCC(O)CO)N=C(c2ccc(OCCCO)cc2)O[C@H]1c1ccccc1N=[N+]=[N-] (stereo not given in full) | 0.394 (inactive) | -0.0295 | 29.2 (active) | 29 (active) | 0.581 (inactive) | 2.68 (inactive) | 0.0471 | -2.76 (inactive) | -0.295 (inactive) | -1.67
11 | COCCCNC(=O)[C@@]1(Cc2ccccc2N=[N+]=[N-])N=C(c2ccc(OCCCO)cc2)O[C@H]1c1ccccc1N=[N+]=[N-] | -0.439 (inactive) | 0.302 | 28.8 (active) | 25.2 (active) | 2.41 (inactive) | 5.91 (inactive) | 0.621 | -2.05 (inactive) | 0.518 (inactive) | -2.22
12 | CCOC(=O)C[C@H]1[C@H](OC(=O)Cc2ccc3c(c2)OCO3)[C@@H](NC(=O)c2ccc(-c3ccccc3)cc2)c2cc(OCCCO)ccc2N1C(=O)c1ccc2ccccc2n1 | 1.55 (inactive) | -0.0536 | 8.44 (active) | 0.67 (inactive) | -0.352 (inactive) | -0.258 (inactive) | 2.85 | -2.09 (inactive) | -1.28 (inactive) | -1.21
